Screening results deposited in PubChem by National Center for Advancing Translational Sciences (NCATS).
RE007 growth inh: qHTS Assay for Inhibitors of the HIV-1 protein Vpr; S. pombe RE007 Vpr strain, BacTiter-Glo ATP luminescence, 24 h; Potency, µM (titrated, usually from 92.2 µM), without a hit: at the top dose activity change, negative = less growth, most hits filed as inhibitors; hit rate 0.21% among 360,000; active = well fitted falling curve with a large enough effect; inconclusive = small, poorly fitted or top-dose-only effect; inactive = no such curve, though single readings can be large or run the other way; note: potency is the fitted concentration of half-maximal effect; % is set by controls: 0 for no effect and ±100 for the full control effect; nearly all actives have a fitted effect of over 50% in size
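Fission yeast strain RE007, carrying one chromosomally integrated HIV-1 vpr copy, was seeded at OD 0.01 in PMG+AL medium with 23 nL pinned compound. After 24 h at 30 °C and 99% humidity, viability was read by BacTiter-Glo luminescence.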
TbPYK inhibitor: qHTS of Trypanosoma Brucei Inhibitors | pyruvate kinase (Trypanosoma brucei), Q57TT1 | TbPYK enzyme, Kinase-Glo Plus ATP luminescence, 45 min | Potency, µM (highest dose often 76.8 µM), for inactives: at the highest dose activity, negative = inhibition, usual class: inhibitors | hit rate 0.12% among 410,000; note: potency is the fitted concentration of half-maximal effect; % is set by controls: 0 for no effect and ±100 for the full control effect; nearly all actives have a fitted effect of over 50% in size
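In this concentration-response screen, enzyme-free wells defined baseline while DMSO plates tracked drift. Each reaction combined TbPYK, substrate, compound and 130 uM ADP for 45 min at room temperature. Kinase-Glo Plus luminescence gave the signal.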
Shiga toxin inh: A qHTS for Small Molecule Inhibitors of Shiga Toxin; Vero cells, Shiga toxin protein synthesis inhibition reporter; inhibition, % at 38.7 µM; hit rate 9.2% among 290,000; in the data active = inhibition mostly above about 28%, no sharp cut-off; inactive = mostly below about 43%; note: 0% is about no effect
Giardia FBPA inh: qHTS Assay for Inhibitors of Fructose-1,6-bisphosphate Aldolase from Giardia Lamblia | A8B2U2 | purified Giardia FBPA | Potency, µM (doses to about 59.6 µM), without a hit: top-dose activity, negative = inhibition, most hits filed as inhibitors | hit rate 0.71% among 290,000; note: potency is the fitted concentration of half-maximal effect; % is set by controls: 0 for no effect and ±100 for the full control effect; nearly all actives have a fitted effect of over 55% in size
Target sequence (A8B2U2 whole entry, looked up): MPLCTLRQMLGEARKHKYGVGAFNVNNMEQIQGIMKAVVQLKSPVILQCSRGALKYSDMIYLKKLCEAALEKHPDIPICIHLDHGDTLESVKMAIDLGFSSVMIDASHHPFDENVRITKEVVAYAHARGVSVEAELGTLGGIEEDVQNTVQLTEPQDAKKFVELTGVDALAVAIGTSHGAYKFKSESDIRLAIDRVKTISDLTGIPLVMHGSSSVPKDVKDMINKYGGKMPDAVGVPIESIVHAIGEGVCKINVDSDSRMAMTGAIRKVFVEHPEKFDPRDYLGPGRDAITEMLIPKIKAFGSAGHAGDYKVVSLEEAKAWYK
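Giardia FBPA (40 nM reagent) was preincubated 10 min at RT with compound (up to 57.5 uM final), then substrate plus GAPDH/TPI/NAD/arsenate coupling system with diaphorase/resazurin was added; resorufin fluorescence (525/598 nm) was read after 20 min.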
Cycloheximide cs: Cycloheximide Counterscreen for Small Molecule Inhibitors of Shiga Toxin; cell reporter, cycloheximide protein synthesis inhibition counterscreen; max response, %; hit rate 12% among 300,000; in the data active = max response mostly above about 13%, no sharp cut-off; inactive = mostly below about 14%; note: read at 38.3 µM for the half of the compounds with a filed dose; 0% is about no effect
LmPK inh: qHTS Assay for Inhibitors of Leishmania Mexicana Pyruvate Kinase (LmPK). Q27686. purified LmPK, Kinase-Glo ATP luminescence, 1 h. Potency, µM (doses to about 57.5 µM), for inactives: at the highest dose activity change, negative = inhibition, usual class: inhibitors. hit rate 0.37% among 290,000. AID 1721, 2009; note: potency is the fitted concentration of half-maximal effect; % is set by controls: 0 for no effect and ±100 for the full control effect
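ATP generated from ADP (0.1 mM) and PEP (0.5 mM) by 0.1 nM LmPK over 1 h at room temperature (pH 7.2 imidazole buffer) was detected by coupled luciferase luminescence. Values were normalized to uninhibited and no-enzyme wells.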
* marks the source's active call; other numbers are inactive results; [ ] = dose if it differs, or a comment. The sample as a whole holds a higher share of hits than the screen did. Unless noted, calls come from the whole dose curve; as a rule, active = well fitted curve in the direction sought with a large enough effect; inconclusive = small, poorly fitted or top-dose-only effect, or another doubt; inactive = no such curve, though single readings can be large; an effect the other way counts as inactive or inconclusive.

How did CCN(CC)CCCCNc1ncc2cc(-c3cc(OC)cc(OC)c3)c(NC(=O)NC(C)(C)C)nc2n1 do in these assays?
RE007 growth inh: 2.4%[18.4 µM]; TbPYK inhibitor: 1.8%; Shiga toxin inh: -6.3; Giardia FBPA inh: 13.0%; Cycloheximide cs: -7.0; LmPK inh: -0.2%

How did Cc1ccnc(NC(=O)CNC(=O)c2ccc3ccccc3c2)c1 do in these assays?
RE007 growth inh: 19.2%; TbPYK inhibitor: -12.4%

What do the screens show for `Cc1nc2cnc(N(C)C)nc2n(CCc2ccccc2)c1=O`?
Giardia FBPA inh: 0.9%

How did Cc1ccc2oc(C(=O)N3CCN(c4cccc(C)n4)CC3)c(C)c2c1 do in these assays?
RE007 growth inh: -23.7%; TbPYK inhibitor: 0.3%; Giardia FBPA inh: -0.3%; Cycloheximide cs: 27.0*; LmPK inh: 6.6%

Results for Cc1cc(O)c2c(c1)CC1C3CCC4CC(=O)CCC4(C)C3CC(=O)C21C (configuration not stated) ?
RE007 growth inh: -13.1%; TbPYK inhibitor: -1.2%

How did CCc1nonc1NC(=O)c1oc2cc(Br)ccc2c1C do in these assays?
RE007 growth inh: -1.1%; TbPYK inhibitor: -0.7%; Shiga toxin inh: 18.8; Cycloheximide cs: 15.4*; LmPK inh: 10.9%

How did Cc1cccc(-c2noc(CN(C)C(=O)c3ccco3)n2)c1 do in these assays?
RE007 growth inh: 20.9%; TbPYK inhibitor: -7.6%; Shiga toxin inh: 154.0*; Giardia FBPA inh: 0.4%; Cycloheximide cs: 30.3*; LmPK inh: -2.7%

How did Fc1ccc2nc(N3CCOCC3)sc2c1 do in these assays?
RE007 growth inh: 6.0%; TbPYK inhibitor: 3.1%; Shiga toxin inh: 107.5*; Giardia FBPA inh: -0.1%; Cycloheximide cs: 34.6*; LmPK inh: -11.1%[11.5 µM]

Results for CC(=O)c1ccc(NC(=O)c2ccccc2-c2ccccc2C(=O)O)cc1 ?
RE007 growth inh: 3.1%; TbPYK inhibitor: -4.9%; Shiga toxin inh: 42.1; Giardia FBPA inh: 5.1%; Cycloheximide cs: -4.0; LmPK inh: 0.0%

Results for COc1ccc(CCNc2ncccc2C#N)cc1OC ?
RE007 growth inh: 4.1%; TbPYK inhibitor: -6.2%; Shiga toxin inh: 87.7*; Giardia FBPA inh: -2.7%; Cycloheximide cs: 44.4*; LmPK inh: 1.4%

What do the screens show for `Cc1nc(/N=C(\N)NC(=O)c2ccccc2)nc2ccccc12`?
RE007 growth inh: -12.0%; TbPYK inhibitor: 3.5%; Shiga toxin inh: 52.0*; Giardia FBPA inh: -1.9%; Cycloheximide cs: 49.8*; LmPK inh: 7.3%

What do the screens show for `Cc1cccc(C(=O)Nc2ccc3c(c2)C(=O)NC3=O)c1`?
RE007 growth inh: -3.3%; TbPYK inhibitor: 1.8%; Shiga toxin inh: 18.2; Giardia FBPA inh: -16.7%; Cycloheximide cs: 20.9*; LmPK inh: -0.5%

How did NNC(=O)c1ccc(Cn2cccn2)o1 do in these assays?
RE007 growth inh: 18.3%; TbPYK inhibitor: 2.7%; Shiga toxin inh: 51.9*; Giardia FBPA inh: -4.6%; Cycloheximide cs: 19.6; LmPK inh: -1.1%

What do the screens show for `Cc1cc(/C=N/Nc2nc(N)ncc2[N+](=O)[O-])c(C)n1-c1cccc(C(F)(F)F)c1`?
Shiga toxin inh: 61.7*; Giardia FBPA inh: inconclusive; Cycloheximide cs: 26.2*; LmPK inh: -13.3%

How did O=C(NCCCN1CCOCC1)c1ccc2nc(Cc3ccccc3F)oc2c1 do in these assays?
RE007 growth inh: 0.4%; TbPYK inhibitor: 2.6%; Shiga toxin inh: 23.3; Cycloheximide cs: 21.7*; LmPK inh: -4.3%

What do the screens show for `CCN(CC)S(=O)(=O)c1cc(C(=O)N=c2sccn2C)ccc1OC`?
RE007 growth inh: -3.7%; TbPYK inhibitor: -3.3%; Shiga toxin inh: 6.6; Cycloheximide cs: 1.8; LmPK inh: -7.4%

What do the screens show for `O=c1o[nH]c(-c2ccccc2)c1-c1ccccc1`?
RE007 growth inh: 1.7%; TbPYK inhibitor: 3.5%

How did COc1ccc(C(=O)Nc2ccc(N3CCCC3)cc2)cc1OC do in these assays?
RE007 growth inh: -4.6%; TbPYK inhibitor: inconclusive; Shiga toxin inh: 51.4*; Giardia FBPA inh: -23.2%; Cycloheximide cs: 34.3*; LmPK inh: inconclusive

Results for CCCN1C(=O)c2ccc(C(=O)Nc3cc(C)ccc3O)cc2C1=O ?
RE007 growth inh: inconclusive; TbPYK inhibitor: -24.8%; Shiga toxin inh: 139.0*; Giardia FBPA inh: 6.0%; Cycloheximide cs: 55.9*; LmPK inh: -5.6%

What do the screens show for `CCc1nn(C(C)C(=O)NCc2ccc(Cl)cc2)c(=O)c2cc3occc3n12` (configuration not stated)?
RE007 growth inh: 7.4%; TbPYK inhibitor: 0.8%; Shiga toxin inh: 10.6; Giardia FBPA inh: 7.7%; Cycloheximide cs: 12.3*; LmPK inh: 0.8%

What do the screens show for `Cc1ccc(S(=O)(=O)C(CNC(=O)C(=O)NCCc2ccccc2)c2cccs2)cc1` (configuration not stated)?
TbPYK inhibitor: -5.7%

What do the screens show for `Cc1ccc(NC(=S)N2CCCC(c3nc4ccc(C)cc4[nH]3)C2)c(C)c1` (configuration not stated)?
RE007 growth inh: 16.4%; TbPYK inhibitor: 0.4%; Shiga toxin inh: 6.5; Giardia FBPA inh: -5.3%; Cycloheximide cs: 10.1*; LmPK inh: 5.0%

How did C/C(=N\NC(=O)c1ccco1)c1ccc(NC(=O)c2ccccc2)cc1 do in these assays?
RE007 growth inh: -16.6%; TbPYK inhibitor: -3.4%; Shiga toxin inh: 72.4*; Giardia FBPA inh: -11.9%; Cycloheximide cs: 35.5*; LmPK inh: -12.1%

How did Cc1cc(NC(=O)c2cc(-c3ccc(Br)cc3)on2)no1 do in these assays?
RE007 growth inh: 1.8%; TbPYK inhibitor: -1.3%; Shiga toxin inh: -3.1; Giardia FBPA inh: -1.5%; Cycloheximide cs: -3.1; LmPK inh: 5.2%

Results for O=C(CSc1nc2c(c(=O)[nH]1)CCC2)Nc1cccc(O)c1 ?
TbPYK inhibitor: -5.2%

What do the screens show for `COc1cccc2cc(C(=O)Nc3cc(C)cc(C)c3)/c(=N/NS(=O)(=O)c3ccccc3)oc12`?
RE007 growth inh: 10.9%; TbPYK inhibitor: 0.2%; Shiga toxin inh: 15.2; Cycloheximide cs: 9.1; LmPK inh: 13.5%

Results for C=CCn1c(C)cc(-c2csc(NC)n2)c1C ?
RE007 growth inh: -3.4%; TbPYK inhibitor: -13.3%; Shiga toxin inh: -3.7; Giardia FBPA inh: inconclusive; Cycloheximide cs: 0.8; LmPK inh: -8.7%

What do the screens show for `C/C(=N\NC(=O)c1ccco1)c1ccc(NC(=O)C(F)(F)F)cc1`?
RE007 growth inh: 5.9%; TbPYK inhibitor: -3.7%; Shiga toxin inh: 60.6*; Giardia FBPA inh: -3.3%; Cycloheximide cs: 56.8*; LmPK inh: 0.5%
